A selection: hits, their analogues and other compounds. The true share with any hit is near 1.1%.
RecA splice inh: blocks M. tuberculosis RecA intein splicing. cell-free RecA intein splicing, fluorescence. inhibition, % (no concentration beside the values). actives 0.75% (n = 290,000); in the data active = inhibition above about 30%;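 note: 0% = vehicle wells and 100% = reference inhibitor control wells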
Target sequence (P9WHJ3 whole entry, looked up, canonical isoform): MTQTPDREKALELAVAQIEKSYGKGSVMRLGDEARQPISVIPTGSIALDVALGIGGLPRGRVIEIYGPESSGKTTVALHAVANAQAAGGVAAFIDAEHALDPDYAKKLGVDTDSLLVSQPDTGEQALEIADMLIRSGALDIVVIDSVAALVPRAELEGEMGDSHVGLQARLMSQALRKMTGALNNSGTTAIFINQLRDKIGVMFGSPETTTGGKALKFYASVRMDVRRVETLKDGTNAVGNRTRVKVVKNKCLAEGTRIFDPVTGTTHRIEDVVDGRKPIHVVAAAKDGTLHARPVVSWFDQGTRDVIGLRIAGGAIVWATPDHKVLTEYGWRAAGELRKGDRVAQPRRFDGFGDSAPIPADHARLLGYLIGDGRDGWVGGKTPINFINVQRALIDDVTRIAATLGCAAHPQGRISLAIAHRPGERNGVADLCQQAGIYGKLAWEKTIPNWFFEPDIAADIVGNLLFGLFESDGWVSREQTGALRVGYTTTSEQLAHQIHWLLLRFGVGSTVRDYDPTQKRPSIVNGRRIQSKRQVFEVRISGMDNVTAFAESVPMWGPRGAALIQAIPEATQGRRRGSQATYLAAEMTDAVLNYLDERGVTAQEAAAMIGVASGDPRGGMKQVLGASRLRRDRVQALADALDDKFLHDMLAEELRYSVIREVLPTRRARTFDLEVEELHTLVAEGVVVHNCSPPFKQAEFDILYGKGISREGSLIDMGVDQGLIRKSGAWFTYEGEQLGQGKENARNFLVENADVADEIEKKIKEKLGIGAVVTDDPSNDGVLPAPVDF
Yp Topo-I inh: Y. pestis Topo-I inhibition via cleavage products; Y. pestis Topo-I cleavage product accumulation, plate reader; activity, % at 10 µM; actives 0.064% (n = 360,000); AID 504884; in the data active = activity above about 50%, passing the limit was not always enough
Mtb bLac sens: beta-lactam sensitization of Mtb H37Rv. actives 0.27% (n = 330,000). inhibition, % at 25 µM. AID 434955. M. tuberculosis H37Rv growth with meropenem, percent inhibition; call rule not given here;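 note: growth measured after seven days incubation then overnight dye step; 0% = bacteria only wells and 100% = bacteria with antibiotic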
Mtb BioA inh: BioA (M. tuberculosis) enzyme inhibition; inhibition, % at 9.99 µM; actives 0.096% (n = 360,000); purified M. tuberculosis BioA enzyme, plate reader; in the data active = inhibition above about 40%
CCHF vOTU inh: CCHFV vOTU protease inhibition | Pep-AMC fluorescence | AID 651958 | inhibition, % at 11.5 µM | actives 0.55% (n = 370,000); in the data active = inhibition above about 30%; note: 0% = vehicle wells with enzyme and 100% = no enzyme wells
BJeLR viability: kills HRASV12-expressing BJeLR cells | AID 1554 | inhibition, % (concentration not given with the values) | BJeLR (HRASV12) viability, CellTiter-Glo ATP luminescence, 48 h | actives 0.17% (n = 300,000); in the data active = inhibition above about 50%
* hit, by the source's call; . = not tested or not shown.

SMILES | RecA splice inh | Yp Topo-I inh | Mtb bLac sens | Mtb BioA inh | CCHF vOTU inh | BJeLR viability
COc1cc2c(c(OC)c1OC)-c1ccc(O)c(=O)cc1C(NC(C)=O)CC2 (stereo unspecified) | -4.2 | 4.6 | 5.4 | 5.0 | -12.8 | 56.9*
CCc1ccc2c(CN3CCN(S(=O)(=O)c4ccccc4F)CC3)cc(=O)oc2c1 | . | 0.5 | -0.4 | -3.0 | 8.7 | .
CC(=O)NC1=C(Nc2ccc(N(C)C)cc2)C(=O)c2ccccc2C1=O | 76.2* | -16.5 | 9.7 | 2.9 | 24.5 | 18.5
C/C(=N\NC(=O)c1cccc2ccccc12)c1ccccn1 | -1.1 | -2.9 | . | -0.7 | 17.3 | 79.0*
O=C1C(Cl)=C(N2CCN(c3ccccc3[N+](=O)[O-])CC2)C(=O)c2ccccc21 | -0.4 | -1.5 | 8.3 | -0.8 | 85.4* | -3.4
CCC(=O)Nc1ccc2c(c1)C(=O)N(C)[C@H]1CC[C@@H](CC(=O)NCC3CC3)O[C@@H]1CO2 | . | . | . | -2.4 | . | .
COc1ccc(N2C(=O)CSC23C(=O)N2c4c(cccc43)C(C)=CC2(C)C)cc1 (stereo unspecified) | 33.3* | 7.1 | 0.9 | -1.4 | 5.7 | -8.1
O=[N+]([O-])C(/C=C(\Cl)[N+](=O)[O-])=C1N(Cc2ccc(Cl)nc2)CCN1Cc1ccc(Cl)nc1 | 61.5* | -4.3 | 8.5 | . | -6.2 | -6.3
CN1CCN(c2nc(-c3ccco3)cc(C(F)(F)F)n2)CC1 | -0.9 | 0.2 | -3.0 | 1.6 | . | 2.6
COc1ccc(/C=N/NC(=O)c2[nH]c3ccc(Br)cc3c2-c2ccccc2)cc1 | -15.3 | 13.8 | 7.8 | . | -10.5 | 55.1*
CCCCCOc1ccc(C2C(C(=O)c3ccc(C)o3)=C(O)C(=O)N2c2cc(C)on2)cc1 (stereo unspecified) | 4.4 | 87.9* | 22.8 | -2.7 | 17.1 | -4.5
COc1ccc(N/C=C/C(=O)c2cc(OC)c(OC)c(OC)c2)cc1 | -0.6 | -4.2 | 92.6 | 1.9 | -4.2 | 53.0*
COCC(=O)N(C)C[C@H]1Oc2cc(-c3ccc(C#N)cc3)ccc2S(=O)(=O)N([C@@H](C)CO)C[C@@H]1C | . | . | . | -0.5 | . | .
COc1cc(C(=O)OC2C[C@H]3CC[C@@H](C2)N3C)ccc1O (stereo partly specified) | -2.0 | 0.4 | -5.8 | -0.8 | -5.8 | 5.1
COc1ccc(/C=C2\CN(Cc3ccccc3)C/C(=C\c3ccc(OC)c(O)c3)C2=O)cc1O | -2.0 | 7.9 | 4.7 | -0.8 | 6.1 | 69.4*
CO[C@H]1CN(C)C(=O)c2ccc(NS(=O)(=O)c3ccccc3Cl)cc2OC[C@H](C)NC[C@H]1C | . | . | . | -0.3 | . | .
CSc1cc(-c2ccccc2)n(Cc2ccccc2Cl)c(=O)c1C#N | -2.8 | 3.0 | 1.5 | . | 3.6 | 51.1*
O=c1c2ccccc2nc(-c2ccccc2)n1-c1ccccc1O | -1.3 | -19.0 | 3.3 | 3.7 | -7.5 | 2.8
O=C(Cn1cc(CN2C(=O)COC[C@H]2c2ccccc2)nn1)Nc1nccs1 | . | . | . | -2.5 | . | .
COc1ccccc1-c1ccc2n(c1=O)C[C@@H]1[C@@H](CO)[C@H](C(=O)NC3CCC3)N(C(=O)C3CCC3)[C@H]21 | . | . | . | 2.1 | . | .
COc1ccc(S(=O)(=O)N2CCOC23CCN(S(=O)(=O)c2cc(C)ccc2OC)CC3)cc1 | -0.1 | -0.2 | -3.2 | -3.3 | -10.4 | 4.0
CCCCC[C@@H](C)N1C[C@H](COCc2ccccc2)Oc2cc(N3CCC[C@@H]3COC)ccc2S1(=O)=O | . | . | . | . | 8.9 | .
CO[C@H]1CN(C)C(=O)c2ccc(NC(=O)c3ccccc3)cc2OC[C@H](C)N(CC2CC2)C[C@H]1C | . | . | . | -0.7 | . | .
O=C(COC(=O)CNS(=O)(=O)c1ccc2ccccc2c1)Nc1ccccc1Sc1ccccc1 | 10.4 | 62.0* | 0.4 | . | -5.2 | -5.0
CCCCn1c(=O)[nH]c(=O)c2c1nc(-c1ccsc1)n2Cc1ccccc1 | -1.3 | 59.0* | -1.8 | -0.6 | 6.5 | 5.2
COc1ccc(C(=O)c2ccc(Cl)c([N+](=O)[O-])c2)cc1 | 11.9 | -6.3 | 4.9 | . | 2.9 | 66.7*
CCOc1ccccc1Oc1coc2cc(OC(=O)N(C)C)ccc2c1=O | 3.7 | 5.4 | 0.7 | -4.6 | -2.2 | 2.2
C[C@H]1CN([C@@H](C)CO)C(=O)Cc2cc(NC(=O)NC3CCCCC3)ccc2O[C@@H]1CN(C)C(=O)NC1CCCCC1 | . | . | . | -0.7 | . | .
CCCCCN=C(N)N/N=C/c1c[nH]c2ccc(OC)cc12 | 5.9 | -10.0 | 100.1 | 0.2 | 17.6 | 69.6*
COc1ccc(C#Cc2cnc3c(c2)C(=O)N([C@@H](C)CO)C[C@H](C)[C@H](CN(C)C(=O)c2ccccc2F)O3)cc1 | . | . | . | -0.1 | . | .

Bioassay records: PubChem, several laboratories
